These results are taken from publication PMC7862700, “An all-to-all approach to the identification of sequence-specific readers for epigenetic DNA modifications on cytosine”.

Common to all, as to assay: DAPPL (digital affinity profiling via proximity ligation, sequencing); 10 mM Tris-HCl pH 7.5, 50 mM NaCl, 1 mM DTT, 4% glycerol, room temperature, 30 min; GST-TFs on glutathione beads, 16-mer random dsDNA library, 0.1% formaldehyde crosslink after washing; high values mean tight binding
Holding throughout (settings): protein: recombinant; tags: N-terminal GST; dsDNA, one strand shown

One test addresses T1, ERG (Homo sapiens, UniProt P11308 1-479).
T1 sequence: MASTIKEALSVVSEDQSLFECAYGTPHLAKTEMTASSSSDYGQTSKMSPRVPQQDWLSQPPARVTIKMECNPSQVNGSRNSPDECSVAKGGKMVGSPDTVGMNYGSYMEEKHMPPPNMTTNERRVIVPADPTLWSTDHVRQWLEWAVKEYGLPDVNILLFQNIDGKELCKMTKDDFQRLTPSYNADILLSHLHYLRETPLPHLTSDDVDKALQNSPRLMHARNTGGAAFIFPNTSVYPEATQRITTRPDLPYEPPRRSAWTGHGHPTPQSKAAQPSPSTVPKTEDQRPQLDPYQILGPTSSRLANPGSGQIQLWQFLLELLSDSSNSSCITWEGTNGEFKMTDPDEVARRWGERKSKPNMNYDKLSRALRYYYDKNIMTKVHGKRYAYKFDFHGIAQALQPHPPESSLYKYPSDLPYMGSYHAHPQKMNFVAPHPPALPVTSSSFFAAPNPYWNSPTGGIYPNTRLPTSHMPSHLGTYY
The procedure, abridged:
(§1)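 Each value of binding signal is a hexamer's read frequency for a factor divided by the same hexamer's frequency in the tag-only sample. Barcoded, bead-captured GST fusions of human transcription factors made in yeast were pooled with that sample and incubated with 200 nmole of a random double-stranded 16-mer DNA library in Tris/NaCl/DTT/glycerol buffer at room temperature for 30 min. Washing, 0.1% formaldehyde crosslinking, proximity ligation, PCR and Illumina NextSeq500 sequencing followed.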

In another test the target is ELF1 (Homo sapiens, UniProt P32519 1-619). The procedure, abridged: as §1
Another test deals with T2, EHF (Homo sapiens, UniProt Q9NZC4 1-300).
T2 sequence: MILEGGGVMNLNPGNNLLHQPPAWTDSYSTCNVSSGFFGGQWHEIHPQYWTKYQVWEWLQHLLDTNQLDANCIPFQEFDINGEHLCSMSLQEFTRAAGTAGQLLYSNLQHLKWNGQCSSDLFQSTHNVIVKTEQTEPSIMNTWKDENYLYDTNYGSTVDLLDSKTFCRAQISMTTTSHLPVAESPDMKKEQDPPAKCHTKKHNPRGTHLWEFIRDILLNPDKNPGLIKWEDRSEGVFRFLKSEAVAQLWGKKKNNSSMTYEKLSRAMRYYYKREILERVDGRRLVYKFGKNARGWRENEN
The procedure, abridged:
as §1

A further test addresses SPI1 (Homo sapiens, UniProt P17947 1-270). The procedure, abridged: as §1
The next test has as its target SPIB (Homo sapiens, UniProt Q01892 1-262). A digest of the protocol:
as §1

The next test concerns the target ETV5 (Homo sapiens, UniProt P41161 1-510). A digest of the protocol:
as §1

Another test addresses ELF4 (Homo sapiens, UniProt Q99607 1-663). A digest of the protocol:
as §1

A further test concerns the target T3, ERF (Homo sapiens, UniProt P50548 1-548).
T3 sequence: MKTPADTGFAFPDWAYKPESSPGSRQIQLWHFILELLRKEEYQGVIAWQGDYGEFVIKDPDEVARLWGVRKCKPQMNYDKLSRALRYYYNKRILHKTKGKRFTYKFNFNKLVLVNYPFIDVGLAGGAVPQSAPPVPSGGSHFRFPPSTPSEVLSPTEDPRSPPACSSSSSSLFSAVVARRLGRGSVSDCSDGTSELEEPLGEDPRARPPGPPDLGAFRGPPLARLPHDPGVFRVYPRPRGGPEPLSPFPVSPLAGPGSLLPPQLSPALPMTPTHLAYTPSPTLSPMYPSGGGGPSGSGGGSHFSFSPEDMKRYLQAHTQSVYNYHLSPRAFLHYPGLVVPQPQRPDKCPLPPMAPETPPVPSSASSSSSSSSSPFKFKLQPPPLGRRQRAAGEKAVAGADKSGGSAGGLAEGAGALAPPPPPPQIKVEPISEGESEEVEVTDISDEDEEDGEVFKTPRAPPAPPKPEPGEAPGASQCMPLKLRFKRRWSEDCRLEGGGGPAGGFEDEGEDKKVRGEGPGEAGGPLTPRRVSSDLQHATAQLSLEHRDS
The procedure, abridged:
as §1

The next test has as its target T4, ETS2 (Homo sapiens, UniProt P15036 1-469).
T4 sequence: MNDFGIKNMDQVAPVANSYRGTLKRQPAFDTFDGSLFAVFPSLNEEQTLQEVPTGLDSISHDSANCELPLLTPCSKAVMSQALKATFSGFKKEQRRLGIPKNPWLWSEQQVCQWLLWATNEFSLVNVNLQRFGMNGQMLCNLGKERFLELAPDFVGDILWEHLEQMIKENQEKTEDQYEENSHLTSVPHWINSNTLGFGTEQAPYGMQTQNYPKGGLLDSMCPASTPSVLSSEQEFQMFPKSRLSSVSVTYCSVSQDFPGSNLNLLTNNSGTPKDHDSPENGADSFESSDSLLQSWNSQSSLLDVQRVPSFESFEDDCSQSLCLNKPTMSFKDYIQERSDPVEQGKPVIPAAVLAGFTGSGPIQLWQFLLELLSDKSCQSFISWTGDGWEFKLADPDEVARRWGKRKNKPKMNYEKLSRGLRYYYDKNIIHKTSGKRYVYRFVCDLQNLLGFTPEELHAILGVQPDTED
A digest of the protocol:
as §1

A further test addresses T5, ETV7 (Homo sapiens, UniProt Q9Y603 1-341).
T5 sequence: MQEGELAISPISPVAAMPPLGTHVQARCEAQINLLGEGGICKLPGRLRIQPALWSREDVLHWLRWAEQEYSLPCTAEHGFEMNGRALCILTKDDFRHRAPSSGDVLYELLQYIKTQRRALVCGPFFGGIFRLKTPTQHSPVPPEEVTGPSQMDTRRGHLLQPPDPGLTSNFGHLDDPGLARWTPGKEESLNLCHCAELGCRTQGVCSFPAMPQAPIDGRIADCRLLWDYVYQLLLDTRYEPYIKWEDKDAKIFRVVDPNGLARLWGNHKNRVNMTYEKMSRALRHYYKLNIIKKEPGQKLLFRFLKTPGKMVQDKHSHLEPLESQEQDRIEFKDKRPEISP
The procedure, abridged:
as §1

For a further test, the target named is T6, ETV3 (Homo sapiens, UniProt P41162-2 1-143).
T6 sequence: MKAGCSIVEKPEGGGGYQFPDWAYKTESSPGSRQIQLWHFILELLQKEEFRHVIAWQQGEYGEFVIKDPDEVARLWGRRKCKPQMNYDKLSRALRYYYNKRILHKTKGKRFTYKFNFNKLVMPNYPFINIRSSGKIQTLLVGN
The procedure, abridged:
as §1

For the next test, the target named is ETV6 (Homo sapiens, UniProt P41212 1-452). The procedure, abridged:
as §1

The next test addresses T7, SPDEF (Homo sapiens, UniProt O95238 1-335).
T7 sequence: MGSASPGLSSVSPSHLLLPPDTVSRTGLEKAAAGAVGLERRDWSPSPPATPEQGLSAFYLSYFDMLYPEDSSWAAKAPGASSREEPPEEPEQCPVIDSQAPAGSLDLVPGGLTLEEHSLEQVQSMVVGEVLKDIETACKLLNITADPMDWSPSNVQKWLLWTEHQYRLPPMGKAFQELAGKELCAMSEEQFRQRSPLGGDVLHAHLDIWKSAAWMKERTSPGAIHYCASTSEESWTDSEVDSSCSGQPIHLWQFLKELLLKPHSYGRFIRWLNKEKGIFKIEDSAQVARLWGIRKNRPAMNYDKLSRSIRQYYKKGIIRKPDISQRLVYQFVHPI
The procedure, abridged: as §1

A further test concerns the target T8, GABPA (Homo sapiens, UniProt Q06546 1-454).
T8 sequence: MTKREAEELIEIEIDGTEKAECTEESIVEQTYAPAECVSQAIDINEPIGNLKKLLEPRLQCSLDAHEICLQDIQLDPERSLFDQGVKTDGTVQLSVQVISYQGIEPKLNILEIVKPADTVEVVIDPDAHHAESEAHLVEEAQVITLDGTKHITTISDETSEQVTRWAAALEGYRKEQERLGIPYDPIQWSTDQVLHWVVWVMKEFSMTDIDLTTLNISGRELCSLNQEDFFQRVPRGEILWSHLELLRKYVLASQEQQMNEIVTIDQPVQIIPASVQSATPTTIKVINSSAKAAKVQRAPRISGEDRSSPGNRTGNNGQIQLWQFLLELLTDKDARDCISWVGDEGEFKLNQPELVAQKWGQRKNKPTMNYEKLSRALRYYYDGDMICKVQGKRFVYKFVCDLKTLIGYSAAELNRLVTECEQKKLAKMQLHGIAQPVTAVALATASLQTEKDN
The procedure, abridged:
as §1

A further test deals with T9, ELF3 (Homo sapiens, UniProt P78545 1-371).
T9 sequence: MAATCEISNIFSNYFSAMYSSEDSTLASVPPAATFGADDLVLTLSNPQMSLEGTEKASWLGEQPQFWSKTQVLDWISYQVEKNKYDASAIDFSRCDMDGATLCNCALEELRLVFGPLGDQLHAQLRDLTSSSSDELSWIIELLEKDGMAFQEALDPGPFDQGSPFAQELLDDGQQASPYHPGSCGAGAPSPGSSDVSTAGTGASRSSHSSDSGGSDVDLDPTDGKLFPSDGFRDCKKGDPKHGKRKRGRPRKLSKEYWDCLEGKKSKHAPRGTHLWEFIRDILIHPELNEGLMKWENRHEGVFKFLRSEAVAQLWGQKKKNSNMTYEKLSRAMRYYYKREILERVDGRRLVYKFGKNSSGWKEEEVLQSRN
A digest of the protocol:
as §1

Chain of ETV6 (P41212 whole entry): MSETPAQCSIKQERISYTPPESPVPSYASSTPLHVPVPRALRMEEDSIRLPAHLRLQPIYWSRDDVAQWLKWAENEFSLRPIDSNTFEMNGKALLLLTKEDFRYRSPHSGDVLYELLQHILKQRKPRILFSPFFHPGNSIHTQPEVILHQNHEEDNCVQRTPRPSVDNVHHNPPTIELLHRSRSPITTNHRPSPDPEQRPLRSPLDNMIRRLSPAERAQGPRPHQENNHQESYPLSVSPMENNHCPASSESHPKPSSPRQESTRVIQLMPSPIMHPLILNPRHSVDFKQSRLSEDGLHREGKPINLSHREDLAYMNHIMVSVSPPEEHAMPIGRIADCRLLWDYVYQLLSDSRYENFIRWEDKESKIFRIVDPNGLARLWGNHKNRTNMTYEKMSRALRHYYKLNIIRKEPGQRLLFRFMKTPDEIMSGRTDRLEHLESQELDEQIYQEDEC
Chain of ETV5 (P41161 whole entry): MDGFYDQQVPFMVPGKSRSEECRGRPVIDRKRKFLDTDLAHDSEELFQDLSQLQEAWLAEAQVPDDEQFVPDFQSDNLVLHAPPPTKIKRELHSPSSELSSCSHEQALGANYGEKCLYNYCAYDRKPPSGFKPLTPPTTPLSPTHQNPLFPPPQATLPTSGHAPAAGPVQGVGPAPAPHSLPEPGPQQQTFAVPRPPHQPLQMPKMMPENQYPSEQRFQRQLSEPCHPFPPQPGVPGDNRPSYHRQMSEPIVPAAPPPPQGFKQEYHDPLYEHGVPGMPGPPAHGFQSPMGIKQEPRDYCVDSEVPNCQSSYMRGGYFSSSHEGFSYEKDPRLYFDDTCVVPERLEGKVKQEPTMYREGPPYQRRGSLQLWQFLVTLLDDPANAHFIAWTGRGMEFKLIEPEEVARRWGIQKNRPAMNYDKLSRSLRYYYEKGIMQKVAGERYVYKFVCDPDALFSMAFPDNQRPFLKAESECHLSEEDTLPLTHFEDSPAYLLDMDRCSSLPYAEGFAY
Chain of ELF1 (P32519 whole entry): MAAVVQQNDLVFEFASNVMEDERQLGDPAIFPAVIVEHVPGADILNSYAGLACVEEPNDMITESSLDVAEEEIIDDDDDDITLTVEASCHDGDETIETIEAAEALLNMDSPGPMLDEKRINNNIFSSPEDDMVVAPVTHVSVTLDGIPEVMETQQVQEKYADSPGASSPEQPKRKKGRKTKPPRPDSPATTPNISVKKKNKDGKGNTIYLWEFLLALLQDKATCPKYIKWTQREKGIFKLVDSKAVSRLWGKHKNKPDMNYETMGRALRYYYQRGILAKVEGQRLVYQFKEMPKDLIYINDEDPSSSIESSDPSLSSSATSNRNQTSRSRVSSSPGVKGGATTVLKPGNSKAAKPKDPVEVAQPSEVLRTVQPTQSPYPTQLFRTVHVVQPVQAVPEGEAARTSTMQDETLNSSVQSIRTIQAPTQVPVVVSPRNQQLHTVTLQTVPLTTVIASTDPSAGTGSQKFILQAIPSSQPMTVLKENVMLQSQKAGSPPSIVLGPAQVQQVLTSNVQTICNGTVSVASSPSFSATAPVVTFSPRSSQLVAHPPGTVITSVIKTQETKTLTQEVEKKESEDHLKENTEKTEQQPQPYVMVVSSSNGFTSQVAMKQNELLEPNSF
Chain of SPIB (Q01892 whole entry): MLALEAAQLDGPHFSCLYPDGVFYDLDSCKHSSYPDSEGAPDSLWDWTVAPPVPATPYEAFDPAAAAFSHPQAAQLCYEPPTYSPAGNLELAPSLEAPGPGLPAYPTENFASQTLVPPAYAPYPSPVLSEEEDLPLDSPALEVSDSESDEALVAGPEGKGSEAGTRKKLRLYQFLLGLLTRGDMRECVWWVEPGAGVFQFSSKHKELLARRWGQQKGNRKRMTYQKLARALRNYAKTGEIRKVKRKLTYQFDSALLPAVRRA
Chain of ELF4 (Q99607 whole entry): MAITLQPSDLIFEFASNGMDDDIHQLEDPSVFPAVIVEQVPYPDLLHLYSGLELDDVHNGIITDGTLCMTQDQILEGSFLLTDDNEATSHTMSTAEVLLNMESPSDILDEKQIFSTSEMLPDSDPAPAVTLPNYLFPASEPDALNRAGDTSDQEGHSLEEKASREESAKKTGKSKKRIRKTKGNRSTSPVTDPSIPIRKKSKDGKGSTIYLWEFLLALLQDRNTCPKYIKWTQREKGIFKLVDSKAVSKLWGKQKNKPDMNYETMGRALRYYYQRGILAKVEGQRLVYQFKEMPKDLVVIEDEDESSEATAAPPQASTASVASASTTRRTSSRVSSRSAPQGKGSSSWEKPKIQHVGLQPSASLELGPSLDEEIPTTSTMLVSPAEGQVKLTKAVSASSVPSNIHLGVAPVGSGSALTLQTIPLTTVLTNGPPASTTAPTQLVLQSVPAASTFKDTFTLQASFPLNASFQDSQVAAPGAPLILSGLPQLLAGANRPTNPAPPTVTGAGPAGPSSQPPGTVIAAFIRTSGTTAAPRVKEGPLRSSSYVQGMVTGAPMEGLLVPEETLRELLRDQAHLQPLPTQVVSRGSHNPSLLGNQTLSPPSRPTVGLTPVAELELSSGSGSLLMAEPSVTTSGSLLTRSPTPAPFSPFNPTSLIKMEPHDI

Turning to CCACCG, the binding signal with ERG was 1.03 fold enrichment (6-mer frequency, TF over GST control); with ELF1, 1.01 fold enrichment (6-mer frequency, TF over GST control); in the test with EHF, 1.07 fold enrichment (6-mer frequency, TF over GST control); in the test with SPI1, 1.04 fold enrichment (6-mer frequency, TF over GST control); in the test with SPIB, 1.09 fold enrichment (6-mer frequency, TF over GST control); in the test with ETV5, 1 fold enrichment (6-mer frequency, TF over GST control). Besides, the binding signal in the test with ELF4 was 1.11 fold enrichment (6-mer frequency, TF over GST control); with ERF, 1.2 fold enrichment (6-mer frequency, TF over GST control); with ETS2 it was 1.02 fold enrichment (6-mer frequency, TF over GST control); in the test with ETV7 it was 1.06 fold enrichment (6-mer frequency, TF over GST control); in the test with ETV3, 1.04 fold enrichment (6-mer frequency, TF over GST control); with ETV6 it was 1.06 fold enrichment (6-mer frequency, TF over GST control).
AGTACC: the binding signal in the test with SPI1 was 1.03 fold enrichment (6-mer frequency, TF over GST control); in the test with ETV5, 1.04 fold enrichment (6-mer frequency, TF over GST control); in the test with SPDEF, 1.01 fold enrichment (6-mer frequency, TF over GST control); with ETV6 it was 1.04 fold enrichment (6-mer frequency, TF over GST control).
Take AACTGT: the binding signal is 1.01 fold enrichment (6-mer frequency, TF over GST control) in the test with GABPA; 1.02 fold enrichment (6-mer frequency, TF over GST control) with ELF1; 1 fold enrichment (6-mer frequency, TF over GST control) with ETV5; 1.09 fold enrichment (6-mer frequency, TF over GST control) with ELF3; 1.04 fold enrichment (6-mer frequency, TF over GST control) with ETV6.
